Here are results for 40 compounds from PubChem BioAssay (NCATS).

Results filed as inconclusive are left out. Entries that show only a call come without a potency. Calls of active or inactive are those of the source. The call rests on the fitted dose curve; in most records, active means well fitted inhibition curve with a large enough effect; inconclusive means small, poorly fitted or top-dose-only effect; inactive means flat fitted curve, though single readings scatter.
Potency means the concentration at half of the fitted maximal effect.

Ubiquitin carboxyl-terminal hydrolase 1 (Homo sapiens), sequence (O94782 whole entry, looked up): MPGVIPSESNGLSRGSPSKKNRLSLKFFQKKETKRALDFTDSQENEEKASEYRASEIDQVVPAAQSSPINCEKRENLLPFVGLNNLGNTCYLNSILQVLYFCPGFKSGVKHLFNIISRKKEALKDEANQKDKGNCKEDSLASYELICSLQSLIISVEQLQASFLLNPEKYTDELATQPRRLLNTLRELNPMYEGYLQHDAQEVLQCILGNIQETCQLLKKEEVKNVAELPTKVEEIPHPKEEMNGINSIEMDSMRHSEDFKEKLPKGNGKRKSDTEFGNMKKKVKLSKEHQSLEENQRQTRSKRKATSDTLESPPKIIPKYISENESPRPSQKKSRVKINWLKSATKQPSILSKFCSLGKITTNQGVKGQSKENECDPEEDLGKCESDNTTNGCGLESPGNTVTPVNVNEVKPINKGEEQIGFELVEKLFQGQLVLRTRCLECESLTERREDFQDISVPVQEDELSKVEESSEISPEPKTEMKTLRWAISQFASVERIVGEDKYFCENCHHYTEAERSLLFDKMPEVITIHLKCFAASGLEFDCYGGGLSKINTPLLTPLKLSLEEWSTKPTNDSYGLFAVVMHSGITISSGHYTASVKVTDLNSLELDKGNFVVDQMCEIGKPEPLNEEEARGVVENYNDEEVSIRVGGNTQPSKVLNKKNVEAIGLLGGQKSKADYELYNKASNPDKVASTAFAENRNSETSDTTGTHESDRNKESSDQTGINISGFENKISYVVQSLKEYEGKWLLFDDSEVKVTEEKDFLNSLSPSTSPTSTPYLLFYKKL

The test has as its target Ubiquitin carboxyl-terminal hydrolase 1 (Homo sapiens) (UniProt O94782). In words: Inhibitors of USP1/UAF1: Pilot qHTS (AID 504865). Further: nearly all actives have a fitted effect of over 35% in size. The note with it: purified USP1/UAF1, Ub-rhodamine cleavage fluorescence; series mostly up to 54.9 µM. From the text:
Deubiquitinating enzymes (DUBs) are a class of enzymes that can cleave isopeptide bond formed between the C-terminal carboxylate of ubiquitin and a lysine side-chain amino group on the target protein. Among them, ubiquitin specific proteases (USPs) constitute the largest DUB family. Human USPs are emerging as promising targets for pharmacological intervention because of their connection to a number of human diseases, including prostate, colon and breast cancer (1, 2), pediatric acute lymphoblastic leukemia (3), and familial cylindromatosis (4). The advantage of inhibiting USPs lies in the potential specificity of therapeutic intervention that can lead to better efficacy and reduce nonspecific side effects.
In a collaboration between the University of Delaware and the NIH Chemical Genomics Center, a high-throughput screen assay was developed to screen for USP1/UAF1 inhibitors. This miniaturized assay has a fluorescent read-out and is used to screen the NIH Molecular Libraries Small Molecule Repository (MLSMR) in order to identify a small molecule that inhibits USP1.
NIH Chemical Genomics Center [NCGC]
NIH Molecular Libraries Probe Centers Network [MLPCN]
Assay Submitter (PI): Zhihao Zhuang, University of Delaware
1. Priolo, C., et al. (2006) The isopeptidase USP2a protects human prostate cancer from apoptosis. Cancer Res 66, 8625-8632
2. Popov, N., et al. (2007) The ubiquitin-specific protease USP28 is required for MYC stability. Nat Cell Biol 9, 765-774
3. De Pitta, C., et al. (2005) A leukemia-enriched cDNA microarray platform identifies new transcripts with relevance to the biology of pediatric acute lymphoblastic leukemia. Haematologica 90, 890-898
4. Kovalenko, A., et al. (2003) The tumour suppressor CYLD negatively regulates NF-kappaB signalling by deubiquitination. Nature 424, 801-805
3 microliters of reagents (buffer in columns 3 and 4 as negative control and 1nM USP1/UAF1 complex in columns 1, 2, and 5-48) are dispensed into Greiner black solid bottom 1536-well assay plates. Compounds are then transferred via Kalypsys pin tool equipped with 1536-pin array (10nl slotted pins, V&P Scientific, San Diego, CA). Following an incubation step of 15 min at room temperature, 1ul of Ub-Rho substrate (150nM final concentration) is added to initiate the reaction. The plates are immediately centrifuged at 1000 rpm for 15 seconds, and subsequently transferred to a ViewLux high-throughput CCD imager (PerkinElmer) wherein kinetic measurements of fluorescence are acquired using 480 nm excitation/540 nm emission filter set (6 reads every 60 seconds, see Table 1). All reagents are diluted in an assay buffer consisting of 50mM HEPES (pH 7.8), 0.5mM EDTA, 0.1 mg/ml BSA, 1mM TCEP, and 0.01% Tween-20.
Consider `COc1ccccc1CNc1ncnc2ccc(-c3cccc(NS(C)(=O)=O)c3)cc12`, for which the Potency entry was “inactive”. In the case of `COCCn1c(=O)c(-c2cccs2)nc2cnc(N3CCNCC3)nc21` it was “inactive”; in that of `COCCn1c(=O)c(CCc2ccccc2)nc2cnc(Oc3ccccc3)nc21`, “inactive”. With `COc1ncc2nc(-c3cccs3)c(=O)n(CCC#N)c2n1` the entry was “inactive”; with `CN(C)c1nc(-c2cccc(NS(C)(=O)=O)c2)nc2ccccc12`, “inactive”; with `Cc1nc2cnc(Oc3cccc(Cl)c3)nc2n(Cc2ccc(F)cc2)c1=O`, “inactive”. With `CN(C)C(=O)c1ccc(-c2ccc3ncnc(Nc4ccc(F)cc4)c3c2)cc1` the entry was “inactive”; with `CC(=O)Oc1c2c(c3c(c1CC=C(C)C)O[C@@]14C(=CC5CC1C(C)(C)OC4(C/C=C(\C)C(=O)O)C5=O)C3=O)OC(C)(CCC=C(C)C)C=C2` (stereo not given in full), 31.6 µM (active). Turning to `COc1ccc2[nH]cc(CCNc3ncncc3-c3ccccc3C)c2c1`, the Potency result is “inactive”.

Turning to `COc1cc(/C=C/C(=O)N2CCC=CC2=O)cc(OC)c1OC`, the Potency result is “inactive”.

On to `CN(C)c1ncc2nc(CCc3ccccc3)c(=O)n(Cc3cccs3)c2n1`, for which the Potency entry was “inactive”. In the case of `CCNc1ncc2nc(CCc3ccccc3)c(=O)n(CCC#N)c2n1` it was “inactive”; in that of `O=C1CC(c2ccccc2)Oc2ccccc21` (stereo not given), “inactive”.

Consider `O=c1c(CCc2ccccc2)nc2cnc(Nc3ccccc3)nc2n1C[C@H]1CCCO1`, for which the Potency result was “inactive”.

As to `CCC(=O)O[C@@H](OP(=O)(CCCCc1ccccc1)CC(=O)N1C[C@H](C2CCCCC2)C[C@H]1C(=O)O)C(C)C` (stereo not given in full), the Potency entry is “inactive”.

`CC1CCC(C(C)C)C(OC(=O)c2ccccc2O)C1` (stereo not given): the Potency entry is “inactive”. In the case of `COc1ccc(Oc2ncc3nc(-c4cccc(C#N)c4)c(=O)n(Cc4cccc(OC)c4)c3n2)cc1` it was “inactive”; in that of `c1ccc2c(NCCN3CCOCC3)nc(-c3ccc4c(c3)OCO4)nc2c1`, “inactive”.

For `COc1cccc(-c2nc(NCCN3CCOCC3)c3ccccc3n2)c1`, the Potency entry is “inactive”. In the case of `O=NCc1ccc([N+](=O)[O-])o1` it was “inactive”; in that of `COc1ccc2[nH]cc(CCNc3cc(-c4ccccc4OC)ncn3)c2c1`, “inactive”. In the case of `COc1ccc2[nH]cc(CCNc3nc(-c4ccccc4OC)nc4ccccc34)c2c1`, the Potency result is “inactive”.

As to `COCCn1c(=O)c(-c2cccc(C#N)c2)nc2cnc(Oc3cccc(Cl)c3)nc21`, the Potency result was “inactive”. With `Cn1c(=O)c(-c2ccc(Cl)cc2)nc2cncnc21` the entry was “inactive”; with `COc1cccc(-c2ccc3ncnc(NCc4cnc(C)cn4)c3c2)c1`, “inactive”.

As to `COc1ccc2[nH]cc(CCNc3cc(-c4cccc(C#N)c4)ncn3)c2c1`, the Potency entry was “inactive”. Turning to `N#Cc1ccccc1-c1ccc2ncnc(NCc3cccnc3)c2c1`, the Potency result is “inactive”. In the case of `COc1ccc2[nH]cc(CCNc3ncnc4ccc(-c5ccoc5)cc34)c2c1` it was “inactive”; in that of `COc1ccc2[nH]cc(CCNc3ncncc3-c3ccccc3C(F)(F)F)c2c1`, “inactive”; in that of `COc1ccc2[nH]cc(CCNc3ncnc4ccc(-c5cccc(C#N)c5)cc34)c2c1`, “inactive”. In the case of `C=C[C@]1(C)C[C@@H](OC(=O)CSCCN(CC)CC)[C@]2(C)C(C)CC[C@]3(CCC(=O)[C@H]32)[C@@H](C)[C@@H]1O` (stereo not given in full) it was “inactive”; in that of `Cn1cc(-c2nc3cnc(N4CCNCC4)nc3n(C3CC3)c2=O)c2ccccc21`, “inactive”; in that of `Cc1cnc(CNc2ncnc3ccc(-c4ccccc4Cl)cc23)cn1`, “inactive”. Consider `COCCn1c(=O)c(-c2cc(F)cc(F)c2)nc2cnc(N3CCN(C)CC3)nc21`, for which the Potency result is “inactive”. With `c1ccc(Nc2nc(-c3cccnc3)nc3ccccc23)cc1` the entry was “inactive”; with `COc1cccc(-c2ccc3ncnc(N4CCNCC4)c3c2)c1`, “inactive”.

In the case of `COc1ccccc1CNc1ccnc(-c2cccnc2)n1`, the Potency result is “inactive”. On to `CCNc1ncc2nc(-c3ccc(OC)cc3)c(=O)n(C)c2n1`, for which the Potency entry is “inactive”.

For `COc1ccc(CNc2ncncc2-c2ccccc2OC)c(OC)c1`, the Potency result is “inactive”. As for `COc1ccccc1CNc1ncncc1-c1ccccc1C(F)(F)F`, the Potency result was “inactive”.
